The record followed here is PubChem BioAssay (Tox21).

The nature of test [1]: Nuclear factor erythroid 2-related factor 2/antioxidant responsive element (Nrf2/ARE) small molecule agonists: qHTS cell viability counter screen in human keratinocytes (AID 1919968; active = well fitted curve in the direction sought with a large enough effect in the repeat runs; an effect the other way counts as inactive or inconclusive; note: nearly all actives have a fitted effect of over 55% in size; note: potency is the fitted concentration of half-maximal effect). The gist of the method:
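KeratinoSens HaCaT cells, 1,500/well, preincubated 5 h, then exposed to compounds in DMSO for 23 h at 37 C/5% CO2. Viability read as CellTiter-Fluor fluorescence after 1 h, in the same wells as the ARE-luciferase read.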
For orientation: In qHTS, concentration-response curves come from the screen itself.

A short description of test [2]: Nuclear factor erythroid 2-related factor 2/antioxidant responsive element (Nrf2/ARE) small molecule agonists: luciferase reporter gene qHTS assay in human keratinocytes (AID 1919969; note: nearly all actives have a fitted effect of over 35% in size; note: potency is the fitted concentration of half-maximal effect). (In a reporter assay the amount or activity of a reporter protein is the signal.)
Test [3] deals with Gonadotropin-releasing hormone receptor (Homo sapiens) (UniProt P30968). Description: Human gonadotropin-releasing hormone receptor (GnRHR) small molecule agonists, calcium flux assay in GnRHR-HEK293 cells (AID 1920063). Note: nearly all actives have a fitted effect of over 35% in size. The gist of the method: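 HEK293 cells stably expressing human GnRHR were dye-loaded for 1 h at 37 C. Compound was added in agonist mode and fluorescence (Ex/Em 480/540) recorded kinetically for 3 min. Fifteen concentrations, triplicates.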
On the technique in general: Calcium flux is commonly read through the fluorescence of an indicator in the cells.

The target of test [4] is KiSS-1 receptor (Homo sapiens) (UniProt Q969F8). Put plainly: Human kisspeptin (KISS1R) small molecule agonists, calcium flux assay in KISS1R-HEK293 cells (AID 1920064; active = well fitted curve in the direction sought with a large enough effect in the repeat runs; an effect the other way counts as inactive or inconclusive). The gist of the method: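 HEK293 cells stably expressing human KISS1R were loaded with calcium dye for 1 h at 37 C, then given compound; fluorescence (Ex/Em 480/540) was read kinetically for 3 min. Fifteen concentrations, triplicate.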

A short description of test [5]: G protein-coupled receptor (GPCR) small molecule agonists, calcium flux assay: HEK293 wild type cell line counter screen (AID 1920065). The gist of the method:
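Wild-type HEK293 cells plated 18 h, loaded with calcium dye 1 h at 37 C, then compounds added in agonist mode (ATP as positive control). Kinetic fluorescence Ex/Em 480/540 recorded 3 min at 1 sec intervals; 15 concentrations, triplicate.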

Test [6] can be described thus: p53 small molecule agonists, cell-based qHTS assay with human liver microsomes (AID 1963577). The gist of the method: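 Fluorescence of the beta-lactamase reporter in p53RE-bla cells, detected with LiveBLAzer substrate (2 h, room temperature, dark), served as the read-out after 16 h compound exposure at 37 C with human liver microsomes and NADPH, each 0.5 mg/mL final.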

Test [7] is described as follows: p53 small molecule agonists, cell-based qHTS assay with rat liver microsomes (AID 1963578). The gist of the method: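 Cells carrying a p53 response element–beta-lactamase reporter were plated and rested 5 h, then dosed with compound in DMSO plus rat liver microsomes and NADPH, each at 0.5 mg/mL final. After 16 h at 37 C, LiveBLAzer substrate was added for 2 h.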

Test [8] is described as follows: p53 small molecule agonists, cell-based qHTS assay with rat liver microsomes: qHTS cell viability counter screen (AID 1963580). Note: nearly all actives have a fitted effect of over 45% in size. The gist of the method:
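Intracellular ATP, by CellTiter-Glo luminescence, defines viability. HCT-116 p53RE-bla cells, 4,000 per well, were compound-treated in the presence of rat liver microsomes and NADPH for 16 h at 37 C.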

A short description of test [9]: p53 small molecule agonists, cell-based qHTS assay: qHTS cell viability counter screen (AID 1963581). Note: nearly all actives have a fitted effect of over 45% in size. Note: potency is the fitted concentration of half-maximal effect. The gist of the method: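 p53RE-bla HCT-116 cells, compounds added 5 h after plating and incubated 16 h at 37 C. Cytotoxicity measured in the same wells as intracellular ATP by CellTiter-Glo luminescence after 30 min at room temperature.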
Test [10] can be described thus: p53 small molecule agonists, cell-based qHTS assay (AID 1963582; active = well fitted activation curve with a large enough effect in the signal ratio in the repeat runs, not every such curve was filed as active; the % refers to the signal ratio). The gist of the method:
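p53RE-bla reporter cells, compounds added in DMSO after 5 h plating, incubated 16 h at 37 C. Beta-lactamase read via 2 h room-temperature LiveBLAzer B/G FRET substrate, fluorescence intensity.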

Test [11] can be described thus: cAMP Responsive Elements (CRE) small molecule antagonists, cell-based qHTS assay (AID 1963591; active = well fitted inhibition curve with a large enough effect in the signal ratio in the repeat runs, not every such curve was filed as active; the % refers to the signal ratio). The gist of the method: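 CRE-bla HEK293T cells plated 18 h, then given compound plus NKH477 at 0.25 uM final for 3 h at 37C. Beta-lactamase reporter read with LiveBLAzer B/G FRET substrate after 2 h at room temperature.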
Test [12] deals with Beta-2 adrenergic receptor (Homo sapiens) (UniProt P07550). Description: Adrenergic beta2 receptor (ADRB2) small molecule antagonists, cell-based qHTS assay (AID 1963592). Note: nearly all actives have a fitted effect of over 50% in size. Note: potency is the fitted concentration of half-maximal effect. The gist of the method: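 Cells (CHO, stable ADRB2 overexpression) incubated 18-20hr at 37C; compounds added from DMSO; agonist mix (1nM isoproterenol, 100uM IBMX, 25uM Ro-20-1724) added; 0.5hr RT; d2-cAMP and anti-cAMP-cryptate added; 1hr RT; 665/615 nm read.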

Test [13] deals with D(2) dopamine receptor (Homo sapiens) (UniProt P14416). Put plainly: Dopamine D2 receptor (DRD2) small molecule agonists, cell-based qHTS assay (AID 1963594). Note: nearly all actives have a fitted effect of over 35% in size. The gist of the method: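 cAMP accumulation in DRD2-HEK293 cells measured by HTRF after 1 h detection; compounds added 10 min before NKH477 (200nM […]) forskolin-analogue stimulation, 30 min at room temperature, with Ro20-1724 present at 0.1 mM final.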

The target in test [14] is 5-hydroxytryptamine receptor 2A (Homo sapiens) (UniProt P28223). Description: 5-hydroxytryptamine receptor 2A (HTR2A) small molecule antagonists, cell-based qHTS assay (AID 1963586). Note: nearly all actives have a fitted effect of over 45% in size. The gist of the method: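 Antagonist-mode intracellular calcium assay: DOI (4 nM) added after 5 min compound pre-incubation at room temperature to dye-loaded HTR2A-CHO cells. Fluorescence followed for 3 min, sampled every second.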

Test [15] has the same target. Put plainly: 5-hydroxytryptamine receptor 2A (HTR2A) small molecule agonists, cell-based qHTS assay (AID 1963587). Note: nearly all actives have a fitted effect of over 30% in size. The gist of the method: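 Kinetic calcium-flux fluorescence (2 min, 1 sec intervals) after compound addition in agonist mode. HTR2A-CHO cells were cultured 18 h, then dye-loaded 1 h at 37 C.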
The target in test [16] is Muscarinic acetylcholine receptor M1 (Homo sapiens) (UniProt P11229). Put plainly: Cholinergic receptor muscarinic 1 (CHRM1) small molecule antagonists, cell-based qHTS assay (AID 1963588). Note: nearly all actives have a fitted effect of over 40% in size. The gist of the method:
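CHRM1-CHO calcium-flux assay, antagonist mode. Cells were seeded 18 h, dye-loaded 1 h at 37 C and given compound for 5 min at RT, then acetylcholine was added at 50nM. FDSS fluorescence was read 3 min; 15 concentrations, three runs.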

For test [17] the target is unchanged. Description: Cholinergic receptor muscarinic 1 (CHRM1) small molecule agonists, cell-based qHTS assay (AID 1963589). Note: nearly all actives have a fitted effect of over 35% in size. The gist of the method:
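CHO cells stably expressing human CHRM1 were loaded with calcium dye for 1 h at 37 C, then compound was added in agonist mode. Intracellular calcium fluorescence was followed kinetically at 1 s intervals. Fifteen concentrations were tested in three independent runs.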

A short description of test [18]: cAMP Responsive Elements (CRE) small molecule agonists, cell-based qHTS assay (AID 1963590). The gist of the method:
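CRE-bla HEK 293T cells, 2,000/well in DMEM with 10% dialyzed FBS and 25 mM HEPES, pre-incubated 18 h at 37 C, then exposed to compound 3 h at 37 C. Beta-lactamase reporter read with LiveBLAzer B/G FRET substrate after 2 h at room temperature.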

Test [19] addresses D(2) dopamine receptor (Homo sapiens) (UniProt P14416). Description: Dopamine D2 receptor (DRD2) small molecule antagonists, cell-based qHTS assay (AID 1963595; active = well fitted inhibition curve with a large enough effect in the signal ratio in the repeat runs, with a control signal flat; the % refers to the signal ratio). The gist of the method:
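Antagonist mode in DRD2-HEK293 cells: after compound addition with 0.1 mM Ro20-1724, cells received quinpirole (12 nM) and NKH477 (200 nM) for 30 min at room temperature; HTRF cAMP read after 1 h detection.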

“And” between values parts separate entries of the source, which are not always exact repeats. Equal values may be shown once. Inconclusive results are not listed. Where a structure was tested more than once in an assay, its records may differ in their call. The source made the active and inactive calls. Unless noted, calls come from the whole dose curve.

D(2) dopamine receptor (Homo sapiens), sequence (P14416 whole entry, looked up): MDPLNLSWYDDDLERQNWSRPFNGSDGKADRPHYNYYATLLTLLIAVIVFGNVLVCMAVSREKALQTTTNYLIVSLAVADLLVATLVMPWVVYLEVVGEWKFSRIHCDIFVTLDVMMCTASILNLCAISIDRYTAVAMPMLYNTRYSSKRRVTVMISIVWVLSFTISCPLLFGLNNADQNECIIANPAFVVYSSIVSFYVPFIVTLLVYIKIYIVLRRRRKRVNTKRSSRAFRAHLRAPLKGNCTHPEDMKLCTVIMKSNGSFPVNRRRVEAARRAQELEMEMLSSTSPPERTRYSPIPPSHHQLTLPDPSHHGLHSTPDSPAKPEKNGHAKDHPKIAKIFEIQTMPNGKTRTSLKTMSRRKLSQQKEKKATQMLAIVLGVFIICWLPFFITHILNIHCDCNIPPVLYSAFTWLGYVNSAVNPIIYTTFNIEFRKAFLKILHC
Muscarinic acetylcholine receptor M1 (Homo sapiens), sequence (P11229 whole entry, looked up): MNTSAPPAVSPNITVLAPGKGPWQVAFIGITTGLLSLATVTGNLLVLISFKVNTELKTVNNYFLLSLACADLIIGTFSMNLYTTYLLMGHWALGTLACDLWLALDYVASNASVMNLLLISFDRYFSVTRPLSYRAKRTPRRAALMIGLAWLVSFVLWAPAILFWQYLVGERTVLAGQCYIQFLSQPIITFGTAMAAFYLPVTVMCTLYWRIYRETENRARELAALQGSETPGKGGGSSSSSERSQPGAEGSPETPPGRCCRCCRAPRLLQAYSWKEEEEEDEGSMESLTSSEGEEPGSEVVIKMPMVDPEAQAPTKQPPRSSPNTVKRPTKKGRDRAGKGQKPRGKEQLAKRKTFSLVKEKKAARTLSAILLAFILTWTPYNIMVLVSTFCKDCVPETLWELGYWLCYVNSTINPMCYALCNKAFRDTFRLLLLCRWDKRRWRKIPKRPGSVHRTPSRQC
Beta-2 adrenergic receptor (Homo sapiens), sequence (P07550 whole entry, looked up): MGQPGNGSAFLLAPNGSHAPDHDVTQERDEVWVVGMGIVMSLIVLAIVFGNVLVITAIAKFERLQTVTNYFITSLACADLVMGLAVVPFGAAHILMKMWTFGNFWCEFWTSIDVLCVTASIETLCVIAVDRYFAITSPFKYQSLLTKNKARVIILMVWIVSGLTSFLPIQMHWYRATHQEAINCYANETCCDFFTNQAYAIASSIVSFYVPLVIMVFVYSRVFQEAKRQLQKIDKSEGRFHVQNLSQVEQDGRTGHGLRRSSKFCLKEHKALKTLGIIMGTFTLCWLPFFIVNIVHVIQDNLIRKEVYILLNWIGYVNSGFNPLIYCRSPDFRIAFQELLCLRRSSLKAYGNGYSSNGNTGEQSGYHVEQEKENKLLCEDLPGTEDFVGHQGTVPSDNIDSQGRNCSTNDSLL
Gonadotropin-releasing hormone receptor (Homo sapiens), sequence (P30968 whole entry, looked up): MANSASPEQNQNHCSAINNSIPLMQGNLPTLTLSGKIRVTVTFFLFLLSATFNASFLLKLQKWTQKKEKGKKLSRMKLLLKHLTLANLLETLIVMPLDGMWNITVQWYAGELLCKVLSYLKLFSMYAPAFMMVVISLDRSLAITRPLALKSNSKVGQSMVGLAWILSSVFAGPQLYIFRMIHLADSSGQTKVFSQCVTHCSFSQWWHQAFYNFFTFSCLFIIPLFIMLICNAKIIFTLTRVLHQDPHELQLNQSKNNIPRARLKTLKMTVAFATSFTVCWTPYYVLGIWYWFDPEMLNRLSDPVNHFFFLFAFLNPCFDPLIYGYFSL
5-hydroxytryptamine receptor 2A (Homo sapiens), sequence (P28223 whole entry, looked up): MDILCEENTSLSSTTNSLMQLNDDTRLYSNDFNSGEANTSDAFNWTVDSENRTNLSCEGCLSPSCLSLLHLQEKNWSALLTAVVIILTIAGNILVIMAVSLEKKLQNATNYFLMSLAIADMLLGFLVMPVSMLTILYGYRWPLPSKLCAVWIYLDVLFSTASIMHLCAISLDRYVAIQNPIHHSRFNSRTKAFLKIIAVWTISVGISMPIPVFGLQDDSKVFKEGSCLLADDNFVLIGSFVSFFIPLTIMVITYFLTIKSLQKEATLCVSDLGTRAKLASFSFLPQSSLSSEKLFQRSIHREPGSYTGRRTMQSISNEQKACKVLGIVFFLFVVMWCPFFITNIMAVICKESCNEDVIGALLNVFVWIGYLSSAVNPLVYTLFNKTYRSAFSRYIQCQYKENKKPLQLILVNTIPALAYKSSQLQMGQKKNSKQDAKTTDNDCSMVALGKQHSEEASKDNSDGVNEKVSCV
KiSS-1 receptor (Homo sapiens), sequence (Q969F8 whole entry, looked up): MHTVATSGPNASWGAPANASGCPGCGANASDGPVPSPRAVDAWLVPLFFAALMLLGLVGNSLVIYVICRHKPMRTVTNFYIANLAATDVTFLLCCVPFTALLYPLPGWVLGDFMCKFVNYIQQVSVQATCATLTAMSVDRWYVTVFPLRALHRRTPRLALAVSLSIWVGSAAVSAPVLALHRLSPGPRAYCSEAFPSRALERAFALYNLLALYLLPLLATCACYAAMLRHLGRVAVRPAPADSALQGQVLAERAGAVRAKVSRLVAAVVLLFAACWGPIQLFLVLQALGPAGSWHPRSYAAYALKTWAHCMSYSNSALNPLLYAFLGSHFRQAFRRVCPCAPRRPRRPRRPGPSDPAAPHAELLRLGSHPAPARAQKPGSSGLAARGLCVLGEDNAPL

Regarding `O=C(Nc1ccc(Br)cc1)c1cc(Br)cc(Br)c1O`, the Potency in test [1] is 6.09 µM (active) and 6.11 µM (active) and 7.5 µM (active); in test [2], 54.3 µM (active) and 10.9 µM (active) and 13.3 µM (active); in test [9], “inactive and 3.97 µM (active)”. The Potency result in test [3], in test [4], in [5], in test [6], in test [7] and in [8] was “inactive” each time. Also, the Potency entry in [10], in [11], in test [12] and in test [13] was “inactive” each time.
As for `Cc1cccc(N)c1N`, the Potency entry in test [1], in test [3], in test [4], in [5], in test [6] and in test [7] was “inactive” throughout. Moreover, the Potency result in test [8], in test [9], in [10], in test [14], in test [15] and in test [16] was “inactive” in each case. The Potency entry in test [17], in test [18], in test [11], in test [12], in test [13] and in [19] was “inactive” each time. Further, the Potency in test [2] was 2.35 µM (active) and 48.6 µM (active).
Regarding `O=[N+]([O-])c1cccc(O)c1`, the Potency entry in test [1], in test [2], in test [3], in test [4], in [5] and in test [6] was “inactive” in each case. Also, the Potency entry in [7], in [8], in test [9], in test [14], in test [15] and in test [17] was “inactive” each time. Moreover, the Potency entry in [18], in [11], in test [12], in [13] and in test [19] was “inactive” in each case.
As for `Oc1ccc(-c2ccccc2)cc1`, the Potency entry in test [1], in test [3], in [4], in test [5], in test [6] and in test [7] was “inactive” throughout. Besides, the Potency result in test [8], in test [9], in [10], in test [14], in test [15] and in test [16] was “inactive” in each case. For the same molecule, the Potency result in test [17], in test [18], in [11] and in [19] was “inactive” in each case. The Potency was 61.1 µM (active) in [2]; 60.3 µM (active) and inactive in test [12].
Regarding `O=NN(c1ccccc1)c1ccccc1`, the Potency entry in [1], in test [2], in test [3], in test [4], in test [5] and in [6] was “inactive” throughout. Also, the Potency result in test [7], in [8], in test [9], in test [10], in test [14] and in [15] was “inactive” in each case. Also, the Potency result in test [16], in test [17], in test [18], in [11], in test [12] and in test [19] was “inactive” throughout.
As for `Cc1ccc(N)c(N)c1`, the Potency entry in test [1], in test [3], in test [4], in test [5], in test [6] and in test [7] was “inactive” throughout. For the same molecule, the Potency entry in [8], in [9], in test [14], in test [15], in test [16] and in test [17] was “inactive” throughout. The Potency entry in test [18], in [11], in [12], in [13] and in [19] was “inactive” each time. Also, in test [2], the Potency is 4.87 µM (active) and 68.6 µM (active).
Regarding `CCOC(=O)c1ccccc1C(=O)OCC`, the Potency entry in [1], in test [2], in test [3], in test [4], in test [5] and in test [6] was “inactive” throughout. Besides, the Potency result in test [7], in test [8], in [9], in test [10], in test [14] and in test [15] was “inactive” each time. For the same molecule, the Potency entry in [16], in test [17], in [18], in [11], in test [12] and in test [13] was “inactive” in each case. In [19], the Potency entry was “inactive”.
